Consider 7 compounds from PubChem BioAssay (NCATS).

Experiment [1] is described as follows: qHTS Assay for Lipid Storage Modulators (AID 1519; calls by dose curve; as to activity change, negative = inhibition: % is scaled to controls: 0 for no effect and ±100 for the full control effect). As to conditions: Drosophila S3 cells, BODIPY lipid droplet/cell ratio, laser cytometry, cells loaded with oleic acid; for activity change, negative = inhibition: at 57.5 µM (top of the series). In outline: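 Cells seeded at 5,000 per well were treated with compounds over a concentration series and loaded with oleic acid (400 uM, as added). Lipid droplet fluorescence (488 nm excitation, 500-530 nm channel) was read by laser-scanning cytometry and normalized to 20 uM Triacsin C.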

In experiment [2] the target is DNA repair nuclease/redox regulator APEX1 (Homo sapiens) (UniProt P27695). The experiment is described as follows: qHTS Validation Assay for Inhibitors of the Human Apurinic/apyrimidinic Endonuclease 1 (APE1) (AID 1705; also: potency is read from the fitted curve at half-maximal effect;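 as to activity change, negative = inhibition: TAMRA fluorescence gain over two minutes as APE1 cuts a quenched THF abasic duplex; % is scaled to controls: 0 for no effect and ±100 for the full control effect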). To be noted: purified APE1 endonuclease activity, fluorescence, titration; series mostly up to 57.1 µM. In outline: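 Endonuclease activity of human APE1 is followed as dequenching when the enzyme incises a tetrahydrofuran abasic site in a short duplex labelled 5'-TAMRA/3'-BHQ-2 (50 nM final), after 15 min enzyme–compound preincubation at room temperature.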
(In general: qHTS replaces the single test concentration by a dilution series.)

Experiment [3] can be described thus: Counterscreen for APE1 Inhibitors: Fluorescent Dye Displacement Validation Assay (AID 1707). Also: potency is read from the fitted curve at half-maximal effect.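 As to activity change, negative = inhibition: plate controls were ThO with dsDNA and no compound for no effect and ThO without dsDNA for full effect.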 To be noted: fluorescent dye displacement from DNA; series mostly up to 57.1 µM. In outline:
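Thiazole Orange (250 nM) bound to 50 nM TAMRA-labelled dsDNA with tetrahydrofuran abasic site; displacement by DNA-binding compounds lowers fluorescence. Buffer 50 mM Tris-HCl pH 7.5, 50 mM NaCl, 2 mM MgCl2, 0.01% Tween-20; endpoint read at 480/540 nm.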
A general note: Counterscreens check selectivity or assay interference.

Experiment [4] concerns the target Endonuclease 4 (Escherichia coli (strain K12)) (UniProt P0A6C1). Nature of the experiment: Counterscreen for APE1 Inhibitors: qHTS Validation Assay for Inhibitors of Endonuclease IV (AID 1708). Also: potency is read from the fitted curve at half-maximal effect. As to activity change, negative = inhibition: % is scaled to controls: 0 for no effect and ±100 for the full control effect. As to conditions: E. coli endonuclease IV, DNA cleavage fluorescence; series mostly up to 57.1 µM. In a few lines: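 E. coli EndoIV at 2 nM final, preincubated 15 min at room temperature with compound, then 50 nM TAMRA/BHQ-2 THF abasic-site duplex added. Buffer: 50 mM Tris-HCl pH 7.5, 50 mM NaCl, 2 mM MgCl2, 1 mM DTT, 0.01% Tween-20. Kinetic fluorescence increase, third minus first read.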

Experiment [5] in a line: qHTS for differential inhibitors of proliferation of Plasmodium falciparum line 7G8 (AID 1815).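 Also: parasite growth measured after three days of incubation.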 Also: potency is read from the fitted curve at half-maximal effect.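 As to activity change, negative = inhibition: plate controls were vehicle wells for no effect and reference inhibitor wells for full effect.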 To be noted: Plasmodium falciparum 7G8 proliferation inhibition; series mostly up to 28.7 µM.
Experiment [6] is described as follows: qHTS for differential inhibitors of proliferation of Plasmodium falciparum line GB4 (AID 1816).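 Also: parasite growth measured after 72 h incubation.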 Also: potency is read from the fitted curve at half-maximal effect.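 As to activity change, negative = inhibition: 0% = vehicle DMSO and -100% = reference inhibitor.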 As to conditions: Potency: Plasmodium falciparum GB4 proliferation inhibition; series mostly up to 28.7 µM.
Experiment [7] is described as follows: qHTS for differential inhibitors of proliferation of Plasmodium falciparum line 3D7 (AID 1876). Also: potency is read from the fitted curve at half-maximal effect. As to conditions: P. falciparum 3D7 proliferation inhibition; series mostly up to 28.7 µM.
The nature of experiment [8]: qHTS for differential inhibitors of proliferation of Plasmodium falciparum line D10 (AID 1877).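 Also: parasites grown with compound for 72 h before DNA staining.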 Also: potency is read from the fitted curve at half-maximal effect.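 As to activity change, negative = inhibition: plate controls were vehicle wells for no effect and reference inhibitor wells for full effect.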 To be noted: series mostly up to 28.7 µM.
A short description of experiment [9]: qHTS for differential inhibitors of proliferation of Plasmodium falciparum line W2 (AID 1883).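 Also: parasites grown with compound for 72 h before lysis and staining.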 Also: potency is read from the fitted curve at half-maximal effect.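 As to activity change, negative = inhibition: 0% = vehicle wells and -100% = control inhibitor wells.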 To be noted: Potency: Plasmodium falciparum W2 proliferation inhibition; series mostly up to 28.7 µM.
The nature of experiment [10]: qHTS for differential inhibitors of proliferation of Plasmodium falciparum line HB3 (AID 1886).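 Also: parasites grown with compound for 72 h before SYBR Green readout.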 Also: potency is read from the fitted curve at half-maximal effect.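 As to activity change, negative = inhibition: plate controls were vehicle for no effect and reference inhibitor for full effect.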 To be noted: Potency: Plasmodium falciparum HB3 proliferation inhibition; series mostly up to 28.7 µM.
The target in experiment [11] is Ferritin light chain (Equus caballus) (UniProt P02791). The experiment is described as follows: qHTS Validation Assay for Identification of Novel General Anesthetics (AID 2323). Also: % is scaled to controls: 0 for no effect and ±100 for the full control effect. As to conditions: horse apoferritin, anesthetic-site fluorescent probe displacement; series mostly up to 76.9 µM. In outline: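 Apoferritin from horse spleen (10 uM) was mixed with 1-aminoanthracene at 50% saturation in PBS, then compounds were added. After 10 min at room temperature, fluorescence was read (ex 380 nm, em 535 nm) and normalized to free-probe and complex controls.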

Experiment [12] deals with ATP-dependent DNA helicase Q1 (Homo sapiens) (UniProt P46063). Nature of the experiment: qHTS Validation Assay for Inhibitors of RecQ-Like Dna Helicase 1 (RECQ1) (AID 2353). Also: potency is read from the fitted curve at half-maximal effect.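 As to activity change, negative = inhibition: plate controls were DMSO vehicle for no effect and enzyme-free control for full effect.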 To be noted: recombinant RECQ1 helicase DNA unwinding assay; series mostly up to 25.6 µM. In a few lines: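 50 nM RECQ1T1 preincubated 15 min with compound in Tris pH 8.0 buffer with MgCl2, DTT, Tween-20 and 2.5 ug/ml poly(dI-dC); started with 200 nM TAMRA/BHQ-2 forked duplex and 2 mM ATP. Unwinding read as fluorescence (525/598 nm), two reads 2 h apart.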

In experiment [13] the target is RecQ-like DNA helicase BLM (Homo sapiens) (UniProt P54132). The experiment is described as follows: qHTS Validation Assay for Inhibitors of Bloom's syndrome helicase (BLM) (AID 2364). Also: potency is read from the fitted curve at half-maximal effect.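 As to activity change, negative = inhibition: plate controls were DMSO vehicle for no effect and enzyme-free control for full effect.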 As to conditions: BLM helicase DNA unwinding, fluorescence, in vitro; series mostly up to 57.1 µM. In a few lines: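 50 nM BLM preincubated 15 min at room temperature with compound in pH 8.0 Tris buffer containing 2.5 ug/ml poly(dI-dC); started with 200 nM TAMRA/BHQ-2 forked duplex and 2 mM ATP (final). Unwinding read as TAMRA fluorescence increase, two reads 2 h apart.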

The nature of experiment [14]: Cytometric Cell-Based qHTS for Inhibitors of the mTORC1 Signaling Pathway in MEF (Tsc2-/-, p53-/-) Cells (AID 2660).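 Also: percent of cells above a phospho-rpS6 to PI ratio cutoff in each well; plate controls were DMSO for no effect and rapamycin for full effect.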 As to conditions: mTORC1 pathway cytometry; series mostly up to 38.3 µM. In a few lines:
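Tsc2-/-, p53-/- MEFs (empty vector) exposed to compound 24 h at 37 C, fixed, stained with Alexa-488 anti-phospho-rpS6 Ser235/236 and propidium iodide. Acumen laser scanning; phospho-S6/PI ratio thresholded against 7.5 nM rapamycin, reported as % positive cells.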

Experiment [15] is described as follows: High Content Imaging Cell-Based qHTS for Inhibitors of the mTORC1 Signaling Pathway in MEF (Tsc2-/-, p53-/-) Cells (AID 2666).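 Also: percent of cells scored positive for phospho-rpS6 Ser235/236 immunostaining by imaging.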 To be noted: series mostly up to 38.3 µM. In a few lines:
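Phospho-rpS6 (Ser235/236) immunofluorescence, normalized and scored as % positive cells using rapamycin and DMSO controls, was read in empty-vector Tsc2-/-, p53-/- MEFs after 24 h compound exposure at 37 C; propidium iodide counted cells.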

A short description of experiment [16]: qHTS for differential inhibitors of proliferation of Plasmodium falciparum line Dd2 (AID 1882). Also: nearly all actives have a fitted effect of over 65% in size. Also: potency is read from the fitted curve at half-maximal effect.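 As to activity change, negative = inhibition: plate controls were DMSO vehicle for no effect and 0.29 µM artemisinin for full effect.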 As to conditions: Potency: Plasmodium falciparum Dd2 proliferation inhibition; series mostly up to 28.7 µM. In outline:
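Dd2-infected erythrocytes (0.3% parasitemia, 2.5% hematocrit final) incubated with compound 72 h at 37 C, 5% CO2; lysed with saponin/Triton buffer containing SYBR Green I, incubated overnight in the dark, then read by fluorescence (485/535 nm). Normalized to 0.29 uM artemisinin and DMSO.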

A short description of experiment [17]: qHTS Assay for Modulators of Human Peripheral Myelin Protein 22 (PMP22) Expression/Activity (AID 1967; active = well fitted curve in the direction sought with a large enough effect in the signal ratio; the % refers to the signal ratio;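 also: 0% = untreated cells and 100% end not stated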). As to conditions: Cell-based PMP22 reporter, dual-color luciferase ratio, mouse Pmp22 promoter in mouse Schwann cells; series mostly up to 115 µM. In outline:
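Quantitative HTS in a mouse Schwann cell line expressing dual click beetle luciferases: Pmp22 promoter (green) and control EF-alpha promoter (red). After 24h treatment, corrected green/red signal ratio gave %Activity relative to untreated cells.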

[18] abbreviates: measured here: cell count channel max response.
The mark [19] stands for this setting: measured here: lipid channel max response.

Results filed as inconclusive are left out. The source made the active and inactive calls. Unless noted, calls follow the shape of the dose curve; as a rule, active = well fitted curve in the direction sought with a large enough effect; inconclusive = small, poorly fitted or top-dose-only effect, or another doubt; inactive = no such curve, though single readings can be large; an effect the other way counts as inactive or inconclusive.

RecQ-like DNA helicase BLM (Homo sapiens), sequence (P54132 whole entry, looked up): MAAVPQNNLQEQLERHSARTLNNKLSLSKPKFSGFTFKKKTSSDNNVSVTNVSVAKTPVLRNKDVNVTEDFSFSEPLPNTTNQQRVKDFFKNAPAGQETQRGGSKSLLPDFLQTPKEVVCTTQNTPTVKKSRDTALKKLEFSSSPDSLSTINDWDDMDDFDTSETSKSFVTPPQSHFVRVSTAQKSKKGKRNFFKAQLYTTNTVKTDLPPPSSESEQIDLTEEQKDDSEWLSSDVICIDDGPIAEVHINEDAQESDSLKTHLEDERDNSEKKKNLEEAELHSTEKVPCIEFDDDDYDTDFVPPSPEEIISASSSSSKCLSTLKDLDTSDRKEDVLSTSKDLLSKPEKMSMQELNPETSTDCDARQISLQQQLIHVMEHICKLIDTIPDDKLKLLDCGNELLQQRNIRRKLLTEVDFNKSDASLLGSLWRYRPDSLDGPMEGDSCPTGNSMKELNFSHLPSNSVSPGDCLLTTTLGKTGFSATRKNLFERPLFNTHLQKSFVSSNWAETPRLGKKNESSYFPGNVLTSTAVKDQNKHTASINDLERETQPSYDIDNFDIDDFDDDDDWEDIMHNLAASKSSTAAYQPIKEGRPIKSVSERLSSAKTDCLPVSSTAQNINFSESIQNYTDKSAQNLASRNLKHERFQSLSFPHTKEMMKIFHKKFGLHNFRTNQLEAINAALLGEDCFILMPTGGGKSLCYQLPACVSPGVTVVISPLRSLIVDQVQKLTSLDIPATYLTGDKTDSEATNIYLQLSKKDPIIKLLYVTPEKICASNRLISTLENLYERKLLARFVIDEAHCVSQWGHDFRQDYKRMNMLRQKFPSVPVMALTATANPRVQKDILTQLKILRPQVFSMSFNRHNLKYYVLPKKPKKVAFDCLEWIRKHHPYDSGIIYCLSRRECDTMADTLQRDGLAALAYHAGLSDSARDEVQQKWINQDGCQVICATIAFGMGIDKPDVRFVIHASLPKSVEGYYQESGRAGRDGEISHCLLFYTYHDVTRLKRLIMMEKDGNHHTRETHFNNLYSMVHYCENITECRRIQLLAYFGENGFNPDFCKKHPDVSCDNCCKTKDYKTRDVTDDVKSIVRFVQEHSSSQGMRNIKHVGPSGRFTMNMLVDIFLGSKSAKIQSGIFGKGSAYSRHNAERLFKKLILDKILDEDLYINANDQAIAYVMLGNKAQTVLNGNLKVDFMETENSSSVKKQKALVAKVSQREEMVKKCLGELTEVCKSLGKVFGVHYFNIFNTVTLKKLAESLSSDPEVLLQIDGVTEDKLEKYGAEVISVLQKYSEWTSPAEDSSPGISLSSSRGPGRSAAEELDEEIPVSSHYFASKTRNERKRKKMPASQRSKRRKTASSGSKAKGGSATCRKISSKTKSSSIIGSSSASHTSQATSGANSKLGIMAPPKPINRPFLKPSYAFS
ATP-dependent DNA helicase Q1 (Homo sapiens), sequence (P46063 whole entry, looked up): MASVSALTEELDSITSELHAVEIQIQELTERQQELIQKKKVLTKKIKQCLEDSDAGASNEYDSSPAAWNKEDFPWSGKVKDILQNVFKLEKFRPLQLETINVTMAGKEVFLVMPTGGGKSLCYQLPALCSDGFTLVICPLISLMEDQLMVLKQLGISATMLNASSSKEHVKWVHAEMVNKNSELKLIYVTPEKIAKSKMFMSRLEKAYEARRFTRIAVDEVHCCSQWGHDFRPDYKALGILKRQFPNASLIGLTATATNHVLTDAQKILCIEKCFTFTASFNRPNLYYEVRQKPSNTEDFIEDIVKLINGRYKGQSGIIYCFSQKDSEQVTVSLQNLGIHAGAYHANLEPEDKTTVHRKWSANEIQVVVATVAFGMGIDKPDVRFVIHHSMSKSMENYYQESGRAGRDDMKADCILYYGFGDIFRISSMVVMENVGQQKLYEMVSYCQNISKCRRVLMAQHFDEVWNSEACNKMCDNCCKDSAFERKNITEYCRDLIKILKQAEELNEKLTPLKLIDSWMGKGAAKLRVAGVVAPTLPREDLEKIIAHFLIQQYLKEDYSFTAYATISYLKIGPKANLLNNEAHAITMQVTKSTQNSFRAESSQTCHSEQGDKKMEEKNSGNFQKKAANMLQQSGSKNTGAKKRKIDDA
Ferritin light chain (Equus caballus), sequence (P02791 2-175 limits assumed): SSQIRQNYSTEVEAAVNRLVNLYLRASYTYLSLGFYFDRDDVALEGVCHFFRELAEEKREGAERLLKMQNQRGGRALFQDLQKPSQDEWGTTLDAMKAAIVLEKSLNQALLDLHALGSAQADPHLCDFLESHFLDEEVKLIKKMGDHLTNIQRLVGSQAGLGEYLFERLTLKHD
DNA repair nuclease/redox regulator APEX1 (Homo sapiens), sequence (P27695 whole entry, looked up): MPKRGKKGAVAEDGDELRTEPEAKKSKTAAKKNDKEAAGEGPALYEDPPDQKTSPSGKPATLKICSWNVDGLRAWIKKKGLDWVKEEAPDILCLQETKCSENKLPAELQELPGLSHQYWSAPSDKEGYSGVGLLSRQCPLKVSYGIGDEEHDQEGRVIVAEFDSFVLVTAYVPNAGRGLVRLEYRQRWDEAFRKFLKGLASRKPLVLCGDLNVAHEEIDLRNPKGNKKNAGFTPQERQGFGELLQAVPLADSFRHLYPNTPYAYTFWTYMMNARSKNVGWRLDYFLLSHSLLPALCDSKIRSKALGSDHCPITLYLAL

As for `O=[N+]([O-])c1ccc2nc(N3CCNCC3)ccc2c1`, the activity change, negative = inhibition in experiment [1] is 0.42% (inactive). Besides, the max response in experiment [1] (setting [18]) was 28.4%; in [1] (setting [19]), 27.7%. In addition, the Potency entry in experiment [2], in experiment [3], in experiment [4], in [12], in [13] and in [14] was “inactive” each time. Moreover, the Potency entry in [15] was “inactive”. Moreover, the Potency in experiment [5] was 8.91 µM (active); in [6] it was 12.6 µM (active); in [7], 10 µM (active); in experiment [8] it was 12.6 µM (active); in experiment [9] it was 7.94 µM (active); in [10] it was 12.6 µM (active). Also, the call in [11] was inactive.

For `CCS(=O)(=O)Nc1cccc(C(=C2CCCCC2)c2cnc[nH]2)c1`, in experiment [1], the activity change, negative = inhibition was 1.44% (inactive). The max response came out at 56.8% in experiment [1] (setting [18]) and 58% in experiment [1] (setting [19]). For the same compound, the Potency result in experiment [2], in [3], in experiment [12], in experiment [14] and in experiment [15] was “inactive” each time. The Potency is 7.08 µM (active) in experiment [5]; 12.6 µM (active) in [6]; 11.2 µM (active) in experiment [7]; 14.1 µM (active) in experiment [8]; 10 µM (active) in experiment [16]; 8.91 µM (active) in [9]. Also, the Potency in [10] was 12.6 µM (active).

With `NNC(N)=O`, in experiment [1], the activity change, negative = inhibition is 1.16% (inactive). Also, the values for the max response in experiment [1] (setting [18]) and in [1] (setting [19]) were -7.78% and -7.06%, respectively. The Potency entry in experiment [2], in [3], in experiment [5], in experiment [6], in [7] and in experiment [8] was “inactive” in each case. Further, the Potency entry in [16], in experiment [9], in experiment [10], in experiment [12], in [13] and in experiment [14] was “inactive” each time. For the same compound, the Potency result in [15] was “inactive”. Moreover, the result in experiment [17] and in [11] was inactive.

In the case of `c1ccc2c(N3CCNCC3)cccc2c1`, the activity change, negative = inhibition in experiment [1] was -1.92% (inactive). In addition, the figures for the max response in experiment [1] (setting [18]) and in experiment [1] (setting [19]) were 39.8% and 34.6%, respectively. Also, the Potency entry in [2], in experiment [3], in experiment [4], in [12], in [13] and in experiment [14] was “inactive” in each case. In addition, in [15], the Potency entry is “inactive”. For the same compound, the Potency was 12.6 µM (active) in [5]; 12.6 µM (active) in experiment [6]; 10 µM (active) in experiment [8]; 11.2 µM (active) in experiment [16]; 7.94 µM (active) in experiment [9]. Besides, the compound was classed as inactive in experiment [11].

Regarding `CCCn1c(C)c(C(=O)c2ccc3ccccc3c2)c2ccccc21`, in experiment [1], the activity change, negative = inhibition is -0.784% (inactive). Besides, the figures for the max response in experiment [1] (setting [18]) and in [1] (setting [19]) were 17.8% and 16.6%, respectively. Moreover, the Potency result in experiment [2], in experiment [3], in experiment [16], in experiment [12], in [14] and in experiment [15] was “inactive” each time. In addition, the Potency in experiment [5] was 7.94 µM (active); in experiment [6], 10 µM (active); in experiment [7], 10 µM (active); in experiment [8], 14.1 µM (active); in experiment [9] it was 10 µM (active); in [10] it was 12.6 µM (active). In addition, the compound was classed as inactive in experiment [11].

Regarding `CN1C2CCC1CC(OC(c1ccccc1)c1ccccc1N)C2` (configuration not stated), the activity change, negative = inhibition in experiment [1] was 0.575% (inactive). The results for the max response in experiment [1] (setting [18]) and in experiment [1] (setting [19]) were -2.6% and -1.25%, respectively. For the same compound, the Potency result in experiment [2], in experiment [3], in experiment [4], in experiment [12], in experiment [13] and in experiment [14] was “inactive” throughout. The Potency result in experiment [15] was “inactive”. Moreover, the Potency in experiment [5] is 8.91 µM (active); in [6] it was 5.62 µM (active); in [7], 11.2 µM (active); in experiment [9], 2.51 µM (active); in experiment [10] it was 10 µM (active). Further, the compound was classed as inactive in [11].

Take `CN(N=O)c1ccc(O)c(O)c1`: the activity change, negative = inhibition in [1] was -1.9% (inactive). Besides, the values for the max response in experiment [1] (setting [18]) and in experiment [1] (setting [19]) were -25.4% and -24.9%, respectively. In addition, the Potency in [2] was 0.501 µM (active); in experiment [3] it was 14.1 µM (active); in experiment [4] it was 8.91 µM (active); in experiment [12], 1.12 µM (active); in experiment [13], 6.31 µM (active). Besides, the Potency entry in experiment [5], in experiment [7], in [8], in experiment [16], in experiment [14] and in [15] was “inactive” in each case.
